Legend:
Test in all cases: DAPPL (digital affinity profiling via proximity ligation, sequencing); 10 mM Tris-HCl pH 7.5, 50 mM NaCl, 1 mM DTT, 4% glycerol, room temperature, 30 min; GST-TFs on glutathione beads, 16-mer random dsDNA library, 0.1% formaldehyde crosslink after washing; high values mean tight binding
[1] = molecular target: T1, FEV (Homo sapiens, UniProt Q99581 1-238); settings: protein: recombinant; tags: N-terminal GST; dsDNA, one strand shown
T1 sequence: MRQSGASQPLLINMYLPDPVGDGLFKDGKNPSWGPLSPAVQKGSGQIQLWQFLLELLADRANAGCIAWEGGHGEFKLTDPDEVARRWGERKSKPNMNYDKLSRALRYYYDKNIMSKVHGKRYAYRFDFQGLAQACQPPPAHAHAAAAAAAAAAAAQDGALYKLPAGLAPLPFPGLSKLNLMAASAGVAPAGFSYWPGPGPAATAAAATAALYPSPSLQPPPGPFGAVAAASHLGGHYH
Procedure, shortened: (§1)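 Sequencing on an Illumina NextSeq500 followed washing, crosslinking with 0.1% formaldehyde, proximity ligation (BsaI/T4 ligase, 1 h, 37 °C) and PCR amplification of pools that had been incubated for 30 min at room temperature with 200 nmole of a random double-stranded 16-mer DNA library in Tris/NaCl/DTT/glycerol buffer. Each pool held DNA-barcoded human transcription factors, expressed in yeast as GST fusions and captured on glutathione beads, plus a tag-only sample. Binding signal is a hexamer's read frequency for a factor divided by its frequency in the tag-only sample.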

[2] = molecular target: ETV5 (Homo sapiens, UniProt P41161 1-510); settings: protein: recombinant; tags: N-terminal GST; dsDNA, one strand shown
ETV5, sequence (P41161 whole entry): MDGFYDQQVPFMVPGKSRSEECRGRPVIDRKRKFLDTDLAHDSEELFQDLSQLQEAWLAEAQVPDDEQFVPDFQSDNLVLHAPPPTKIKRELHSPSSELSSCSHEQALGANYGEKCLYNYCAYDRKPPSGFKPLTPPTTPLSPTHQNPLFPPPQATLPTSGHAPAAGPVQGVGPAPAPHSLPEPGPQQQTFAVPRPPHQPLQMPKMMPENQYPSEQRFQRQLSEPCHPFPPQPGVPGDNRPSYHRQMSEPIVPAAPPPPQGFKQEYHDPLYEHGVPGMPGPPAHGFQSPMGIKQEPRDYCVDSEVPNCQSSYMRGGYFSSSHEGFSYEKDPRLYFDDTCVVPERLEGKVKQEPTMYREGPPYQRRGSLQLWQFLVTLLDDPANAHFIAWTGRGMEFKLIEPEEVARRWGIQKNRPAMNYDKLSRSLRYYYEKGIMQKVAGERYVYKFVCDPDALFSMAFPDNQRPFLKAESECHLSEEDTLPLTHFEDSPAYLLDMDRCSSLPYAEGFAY
Procedure, shortened: as §1

[3] = molecular target: HSF1 (Homo sapiens, UniProt Q00613 1-529); settings: protein: recombinant; tags: N-terminal GST; chain copies: 3; dsDNA, one strand shown
HSF1, sequence (Q00613 whole entry): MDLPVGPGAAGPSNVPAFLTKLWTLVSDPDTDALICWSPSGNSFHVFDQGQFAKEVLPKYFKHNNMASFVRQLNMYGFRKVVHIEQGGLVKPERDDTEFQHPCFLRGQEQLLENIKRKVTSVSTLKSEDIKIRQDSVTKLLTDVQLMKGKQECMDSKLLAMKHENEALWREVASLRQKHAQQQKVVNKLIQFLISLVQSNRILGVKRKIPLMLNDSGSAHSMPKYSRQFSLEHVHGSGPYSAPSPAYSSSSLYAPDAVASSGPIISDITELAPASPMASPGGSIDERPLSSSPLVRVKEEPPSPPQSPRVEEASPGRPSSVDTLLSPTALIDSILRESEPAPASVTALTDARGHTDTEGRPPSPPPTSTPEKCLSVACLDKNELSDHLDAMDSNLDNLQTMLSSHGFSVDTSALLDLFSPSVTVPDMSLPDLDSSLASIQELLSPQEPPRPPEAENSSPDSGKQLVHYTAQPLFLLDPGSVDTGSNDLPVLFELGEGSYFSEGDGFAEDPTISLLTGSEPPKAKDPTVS
Procedure, shortened: as §1

[4] = molecular target: T2, SPIC (Homo sapiens, UniProt Q8N5J4 1-248); settings: protein: recombinant; tags: N-terminal GST; dsDNA, one strand shown
T2 sequence: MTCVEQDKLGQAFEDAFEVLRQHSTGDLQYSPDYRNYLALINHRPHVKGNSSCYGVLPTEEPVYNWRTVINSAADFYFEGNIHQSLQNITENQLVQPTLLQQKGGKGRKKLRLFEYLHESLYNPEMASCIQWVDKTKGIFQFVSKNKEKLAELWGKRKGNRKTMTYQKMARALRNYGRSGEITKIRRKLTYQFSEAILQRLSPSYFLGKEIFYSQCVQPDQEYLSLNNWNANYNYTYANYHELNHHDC
Procedure, shortened: as §1

[5] = molecular target: ELF4 (Homo sapiens, UniProt Q99607 1-663); settings: protein: recombinant; tags: N-terminal GST; dsDNA, one strand shown
ELF4, sequence (Q99607 whole entry): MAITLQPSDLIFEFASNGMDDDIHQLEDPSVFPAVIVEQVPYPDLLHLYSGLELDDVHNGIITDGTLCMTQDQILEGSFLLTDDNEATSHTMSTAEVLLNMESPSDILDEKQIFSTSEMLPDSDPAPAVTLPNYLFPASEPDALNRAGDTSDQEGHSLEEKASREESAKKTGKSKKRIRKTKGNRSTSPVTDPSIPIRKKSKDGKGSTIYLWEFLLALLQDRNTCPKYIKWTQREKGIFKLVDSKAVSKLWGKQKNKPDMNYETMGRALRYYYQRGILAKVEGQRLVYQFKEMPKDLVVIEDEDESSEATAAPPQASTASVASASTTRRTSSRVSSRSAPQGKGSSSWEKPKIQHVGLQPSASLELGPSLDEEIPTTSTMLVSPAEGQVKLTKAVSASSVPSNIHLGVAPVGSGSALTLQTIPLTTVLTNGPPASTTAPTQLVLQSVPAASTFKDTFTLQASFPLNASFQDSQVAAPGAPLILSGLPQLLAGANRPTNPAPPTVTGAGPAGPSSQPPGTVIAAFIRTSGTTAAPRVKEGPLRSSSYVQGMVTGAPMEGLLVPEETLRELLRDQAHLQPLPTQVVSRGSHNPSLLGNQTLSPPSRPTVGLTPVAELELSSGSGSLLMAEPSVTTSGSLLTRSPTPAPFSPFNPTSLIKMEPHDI
Procedure, shortened: as §1

[6] = molecular target: T3, ELK4 (Homo sapiens, UniProt P28324-2 1-405); settings: protein: recombinant; tags: N-terminal GST; dsDNA, one strand shown
T3 sequence: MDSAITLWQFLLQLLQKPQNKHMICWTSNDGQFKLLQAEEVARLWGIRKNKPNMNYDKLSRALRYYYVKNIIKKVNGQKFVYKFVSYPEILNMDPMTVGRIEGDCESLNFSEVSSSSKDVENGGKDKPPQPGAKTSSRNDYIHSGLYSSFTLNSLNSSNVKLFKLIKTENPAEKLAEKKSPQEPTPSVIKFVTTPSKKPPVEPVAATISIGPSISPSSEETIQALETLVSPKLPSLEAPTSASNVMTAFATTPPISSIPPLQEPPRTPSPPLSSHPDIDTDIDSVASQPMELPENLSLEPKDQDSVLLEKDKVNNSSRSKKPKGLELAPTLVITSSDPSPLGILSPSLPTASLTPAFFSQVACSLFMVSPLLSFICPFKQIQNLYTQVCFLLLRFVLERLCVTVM
Procedure, shortened: as §1

[7] = molecular target: T4, ETV2 (Homo sapiens, UniProt O00321 1-342); settings: protein: recombinant; tags: N-terminal GST; dsDNA, one strand shown
T4 sequence: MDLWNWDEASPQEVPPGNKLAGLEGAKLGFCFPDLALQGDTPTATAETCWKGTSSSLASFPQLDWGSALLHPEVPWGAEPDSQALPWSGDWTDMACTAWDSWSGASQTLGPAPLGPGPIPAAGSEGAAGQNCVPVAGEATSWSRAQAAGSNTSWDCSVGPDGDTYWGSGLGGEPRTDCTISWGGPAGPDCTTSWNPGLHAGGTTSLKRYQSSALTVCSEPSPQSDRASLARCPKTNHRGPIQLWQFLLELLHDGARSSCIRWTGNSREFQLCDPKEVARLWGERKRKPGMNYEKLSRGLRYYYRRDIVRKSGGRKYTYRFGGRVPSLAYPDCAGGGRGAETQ
Procedure, shortened: as §1

[8] = molecular target: ETV1 (Homo sapiens, UniProt P50549 1-477); settings: protein: recombinant; tags: N-terminal GST; dsDNA, one strand shown
ETV1, sequence (P50549 whole entry): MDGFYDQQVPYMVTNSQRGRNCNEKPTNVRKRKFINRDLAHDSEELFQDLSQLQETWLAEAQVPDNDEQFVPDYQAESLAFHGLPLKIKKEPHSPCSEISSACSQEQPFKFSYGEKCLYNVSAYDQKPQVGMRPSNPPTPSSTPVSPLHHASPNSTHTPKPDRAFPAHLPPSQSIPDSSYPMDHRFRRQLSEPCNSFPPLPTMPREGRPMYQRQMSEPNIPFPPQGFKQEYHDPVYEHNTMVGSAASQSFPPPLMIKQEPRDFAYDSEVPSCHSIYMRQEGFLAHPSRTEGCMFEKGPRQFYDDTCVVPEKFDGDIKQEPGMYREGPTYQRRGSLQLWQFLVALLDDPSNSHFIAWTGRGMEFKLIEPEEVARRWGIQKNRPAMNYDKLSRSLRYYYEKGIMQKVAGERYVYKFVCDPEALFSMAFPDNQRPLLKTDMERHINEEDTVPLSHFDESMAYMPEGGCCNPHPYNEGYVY
Procedure, shortened: as §1

[9] = molecular target: T5, ERF (Homo sapiens, UniProt P50548 1-548); settings: protein: recombinant; tags: N-terminal GST; dsDNA, one strand shown
T5 sequence: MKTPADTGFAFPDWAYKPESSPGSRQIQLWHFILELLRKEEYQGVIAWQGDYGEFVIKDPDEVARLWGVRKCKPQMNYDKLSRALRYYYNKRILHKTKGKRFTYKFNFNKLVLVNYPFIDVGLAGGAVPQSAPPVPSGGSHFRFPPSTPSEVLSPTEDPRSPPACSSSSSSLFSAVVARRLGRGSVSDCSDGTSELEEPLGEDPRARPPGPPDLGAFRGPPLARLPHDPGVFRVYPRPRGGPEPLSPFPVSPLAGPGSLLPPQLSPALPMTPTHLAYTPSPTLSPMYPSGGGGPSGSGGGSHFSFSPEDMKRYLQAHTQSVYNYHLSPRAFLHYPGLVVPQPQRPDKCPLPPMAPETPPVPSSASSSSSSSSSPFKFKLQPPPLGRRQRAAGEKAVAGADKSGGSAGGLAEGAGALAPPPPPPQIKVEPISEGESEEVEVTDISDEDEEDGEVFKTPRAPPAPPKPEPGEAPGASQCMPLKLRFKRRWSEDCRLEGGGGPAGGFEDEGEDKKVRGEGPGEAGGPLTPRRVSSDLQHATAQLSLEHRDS
Procedure, shortened: as §1

[10] = molecular target: T6, ETV3L (Homo sapiens, UniProt Q6ZN32 1-361); settings: protein: recombinant; tags: N-terminal GST; dsDNA, one strand shown
T6 sequence: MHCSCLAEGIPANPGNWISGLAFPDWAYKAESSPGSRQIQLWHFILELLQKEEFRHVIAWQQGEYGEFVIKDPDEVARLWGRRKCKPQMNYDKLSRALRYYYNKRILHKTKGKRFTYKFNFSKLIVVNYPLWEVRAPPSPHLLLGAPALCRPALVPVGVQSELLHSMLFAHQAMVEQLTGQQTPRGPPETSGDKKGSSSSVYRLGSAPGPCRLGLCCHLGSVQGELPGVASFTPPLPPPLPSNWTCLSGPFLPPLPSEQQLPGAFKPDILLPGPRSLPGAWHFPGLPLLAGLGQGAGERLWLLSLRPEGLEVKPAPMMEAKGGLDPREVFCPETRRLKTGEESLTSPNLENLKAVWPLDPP
Procedure, shortened: as §1

[11] = molecular target: T7, ETV7 (Homo sapiens, UniProt Q9Y603 1-341); settings: protein: recombinant; tags: N-terminal GST; dsDNA, one strand shown
T7 sequence: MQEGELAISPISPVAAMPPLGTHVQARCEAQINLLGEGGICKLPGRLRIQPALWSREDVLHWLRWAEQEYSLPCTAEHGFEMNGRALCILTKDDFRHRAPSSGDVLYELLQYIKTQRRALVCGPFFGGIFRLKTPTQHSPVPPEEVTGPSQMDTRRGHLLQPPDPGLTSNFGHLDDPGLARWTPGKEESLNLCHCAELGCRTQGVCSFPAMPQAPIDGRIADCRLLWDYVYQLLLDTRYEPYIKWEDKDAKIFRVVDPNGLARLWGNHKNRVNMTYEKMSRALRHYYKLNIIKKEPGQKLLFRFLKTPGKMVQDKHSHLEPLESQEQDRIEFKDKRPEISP
Procedure, shortened: as §1

[12] = molecular target: T8, ELF5 (Homo sapiens, UniProt Q9UKW6-2 1-255); settings: protein: recombinant; tags: N-terminal GST; dsDNA, one strand shown
T8 sequence: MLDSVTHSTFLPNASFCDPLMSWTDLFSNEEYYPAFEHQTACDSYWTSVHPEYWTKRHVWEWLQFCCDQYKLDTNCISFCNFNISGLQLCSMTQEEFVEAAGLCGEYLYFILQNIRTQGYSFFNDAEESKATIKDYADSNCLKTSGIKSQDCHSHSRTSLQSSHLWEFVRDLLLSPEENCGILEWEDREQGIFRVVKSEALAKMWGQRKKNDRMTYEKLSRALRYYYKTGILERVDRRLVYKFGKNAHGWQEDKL
Procedure, shortened: as §1

[13] = molecular target: T9, ETV3 (Homo sapiens, UniProt P41162-2 1-143); settings: protein: recombinant; tags: N-terminal GST; dsDNA, one strand shown
T9 sequence: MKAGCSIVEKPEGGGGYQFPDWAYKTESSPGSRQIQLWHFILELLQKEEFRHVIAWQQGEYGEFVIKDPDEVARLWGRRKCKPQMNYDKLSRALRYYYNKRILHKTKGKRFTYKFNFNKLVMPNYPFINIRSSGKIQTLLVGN
Procedure, shortened: as §1

[14] = molecular target: ETV6 (Homo sapiens, UniProt P41212 1-452); settings: protein: recombinant; tags: N-terminal GST; dsDNA, one strand shown
ETV6, sequence (P41212 whole entry): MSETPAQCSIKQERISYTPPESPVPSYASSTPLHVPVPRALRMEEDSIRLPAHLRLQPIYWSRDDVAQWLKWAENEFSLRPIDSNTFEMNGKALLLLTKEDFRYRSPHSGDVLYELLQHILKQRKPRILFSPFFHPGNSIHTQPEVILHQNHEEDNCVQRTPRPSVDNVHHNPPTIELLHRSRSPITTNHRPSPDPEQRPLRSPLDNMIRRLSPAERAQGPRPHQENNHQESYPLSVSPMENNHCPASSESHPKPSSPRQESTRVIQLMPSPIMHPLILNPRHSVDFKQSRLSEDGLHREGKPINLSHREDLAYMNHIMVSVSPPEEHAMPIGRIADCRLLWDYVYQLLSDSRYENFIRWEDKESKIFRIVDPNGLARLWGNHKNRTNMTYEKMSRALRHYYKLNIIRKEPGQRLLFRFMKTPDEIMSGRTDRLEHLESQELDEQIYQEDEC
Procedure, shortened: as §1

[15] = molecular target: CRX (Homo sapiens, UniProt O43186 1-299); settings: protein: recombinant; tags: N-terminal GST; dsDNA, one strand shown
CRX, sequence (O43186 whole entry): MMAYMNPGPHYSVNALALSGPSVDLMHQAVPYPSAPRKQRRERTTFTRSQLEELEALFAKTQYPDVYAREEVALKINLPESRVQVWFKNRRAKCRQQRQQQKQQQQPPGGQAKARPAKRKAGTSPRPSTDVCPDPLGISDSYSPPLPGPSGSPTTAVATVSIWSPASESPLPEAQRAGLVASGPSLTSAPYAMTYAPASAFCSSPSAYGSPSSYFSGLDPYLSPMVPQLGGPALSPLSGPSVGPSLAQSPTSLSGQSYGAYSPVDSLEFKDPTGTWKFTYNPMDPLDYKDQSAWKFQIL
Procedure, shortened: as §1

[16] = molecular target: T10, ETS2 (Homo sapiens, UniProt P15036 1-469); settings: protein: recombinant; tags: N-terminal GST; dsDNA, one strand shown
T10 sequence: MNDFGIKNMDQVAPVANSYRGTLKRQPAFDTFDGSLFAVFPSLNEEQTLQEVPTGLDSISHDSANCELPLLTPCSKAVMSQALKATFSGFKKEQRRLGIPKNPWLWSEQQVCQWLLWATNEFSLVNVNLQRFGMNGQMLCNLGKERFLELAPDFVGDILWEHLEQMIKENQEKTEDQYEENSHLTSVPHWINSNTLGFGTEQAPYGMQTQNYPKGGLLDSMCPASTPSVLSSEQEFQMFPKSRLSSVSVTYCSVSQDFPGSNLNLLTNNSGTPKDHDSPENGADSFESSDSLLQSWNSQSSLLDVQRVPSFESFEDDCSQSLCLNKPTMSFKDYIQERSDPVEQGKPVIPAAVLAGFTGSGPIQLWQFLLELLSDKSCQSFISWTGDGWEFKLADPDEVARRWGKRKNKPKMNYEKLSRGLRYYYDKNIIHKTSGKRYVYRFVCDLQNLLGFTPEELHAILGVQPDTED
Procedure, shortened: as §1

[17] = molecular target: T11, SPDEF (Homo sapiens, UniProt O95238 1-335); settings: protein: recombinant; tags: N-terminal GST; dsDNA, one strand shown
T11 sequence: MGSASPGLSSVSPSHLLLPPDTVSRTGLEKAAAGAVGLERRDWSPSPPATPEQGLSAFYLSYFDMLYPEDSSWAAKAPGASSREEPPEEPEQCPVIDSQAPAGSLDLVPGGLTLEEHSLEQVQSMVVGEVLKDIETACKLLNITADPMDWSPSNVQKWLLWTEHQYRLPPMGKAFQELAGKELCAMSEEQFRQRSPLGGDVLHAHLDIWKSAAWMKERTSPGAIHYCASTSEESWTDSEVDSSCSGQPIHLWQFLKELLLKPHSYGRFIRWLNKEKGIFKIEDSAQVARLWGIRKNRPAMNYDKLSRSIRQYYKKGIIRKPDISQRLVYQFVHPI
Procedure, shortened: as §1

Sequence	binding signal [1]	binding signal [2]	binding signal [3]	binding signal [4]	binding signal [5]	binding signal [6]	binding signal [7]	binding signal [8]	binding signal [9]	binding signal [10]	binding signal [11]	binding signal [12]	binding signal [13]	binding signal [14]	binding signal [15]	binding signal [16]	binding signal [17]
TGCGCG	1.07 fold enrichment (6-mer frequency, TF over GST control)	1.07 fold enrichment (6-mer frequency, TF over GST control)	1.15 fold enrichment (6-mer frequency, TF over GST control)	1.05 fold enrichment (6-mer frequency, TF over GST control)	1.05 fold enrichment (6-mer frequency, TF over GST control)	1.16 fold enrichment (6-mer frequency, TF over GST control)	1.13 fold enrichment (6-mer frequency, TF over GST control)	1.19 fold enrichment (6-mer frequency, TF over GST control)	1.24 fold enrichment (6-mer frequency, TF over GST control)	1.02 fold enrichment (6-mer frequency, TF over GST control)	1.23 fold enrichment (6-mer frequency, TF over GST control)	1.01 fold enrichment (6-mer frequency, TF over GST control)	1.03 fold enrichment (6-mer frequency, TF over GST control)	1.14 fold enrichment (6-mer frequency, TF over GST control)			
AGCCTA	1.01 fold enrichment (6-mer frequency, TF over GST control)	1.09 fold enrichment (6-mer frequency, TF over GST control)	1.21 fold enrichment (6-mer frequency, TF over GST control)	1.13 fold enrichment (6-mer frequency, TF over GST control)	1.09 fold enrichment (6-mer frequency, TF over GST control)	1.17 fold enrichment (6-mer frequency, TF over GST control)	1.12 fold enrichment (6-mer frequency, TF over GST control)	1.12 fold enrichment (6-mer frequency, TF over GST control)	1.12 fold enrichment (6-mer frequency, TF over GST control)	1.09 fold enrichment (6-mer frequency, TF over GST control)	1.13 fold enrichment (6-mer frequency, TF over GST control)		1.1 fold enrichment (6-mer frequency, TF over GST control)		1.52 fold enrichment (6-mer frequency, TF over GST control)	1.04 fold enrichment (6-mer frequency, TF over GST control)	
CCACGA	1.11 fold enrichment (6-mer frequency, TF over GST control)	1.02 fold enrichment (6-mer frequency, TF over GST control)	1.12 fold enrichment (6-mer frequency, TF over GST control)	1.17 fold enrichment (6-mer frequency, TF over GST control)	1.1 fold enrichment (6-mer frequency, TF over GST control)	1.18 fold enrichment (6-mer frequency, TF over GST control)	1.09 fold enrichment (6-mer frequency, TF over GST control)	1.02 fold enrichment (6-mer frequency, TF over GST control)	1.04 fold enrichment (6-mer frequency, TF over GST control)	1.09 fold enrichment (6-mer frequency, TF over GST control)	1.17 fold enrichment (6-mer frequency, TF over GST control)	1.01 fold enrichment (6-mer frequency, TF over GST control)	1.02 fold enrichment (6-mer frequency, TF over GST control)	1.01 fold enrichment (6-mer frequency, TF over GST control)	1 fold enrichment (6-mer frequency, TF over GST control)	1.08 fold enrichment (6-mer frequency, TF over GST control)	1.03 fold enrichment (6-mer frequency, TF over GST control)
